Source: PubChem BioAssay AID1307 (SRMLSC, 2008)
Hit rate of the full screen: of about 1,200 compounds, fewer than 10 were called active.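 Rule for the calls: active = inhibition reaching a set limit at one or more tested concentrations; inactive = inhibition under that limit at every dose.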 Only a sample is shown. Measured potencies and affinities stand elsewhere.

experiment: RAM pathway signaling blockade in S. cerevisiae – dose response (AID 1307);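 note: 0% = DMSO vehicle wells and 100% = 10 µM 1-NA-PP1 control; higher inhibition means more yeast growth since RAM block rescues cells from 5-FOA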; settings: S. cerevisiae RAM network URA3 reporter, 5-FOA growth OD615, active compounds read high, yeast express analog-sensitive mutant Cbk1 kinase; at 100 µM unless noted

Max inhibition, inactive:
CCCCc1ccc(-c2csc(/C(C#N)=C/c3ccc(C)o3)n2)cc1 4.24%
CCC(C)c1ccc(NC(=S)NCc2ccccc2OC)cc1 (stereo unspecified) 5.65%
CCCCC(=O)Nc1ccccc1C(=O)OCC(=O)c1ccc2c(c1)OCCO2 2.31% [at 0.196 µM]
CCOC(=O)N1CCC(N(CCN(C)C)C(=S)Nc2cccc(SC)c2)CC1 2.41% [at 0.782 µM]
CCCN(CCC)c1nc2ccccc2nc1C(C#N)C(=O)OC(C)COC (stereo unspecified) 2.6%
Cc1ccc(-c2ccc(C(=O)NCc3ccccc3)o2)c2ccccc12 3.65%
CC(C)Oc1cccc(C(=O)NC(=S)Nc2cccc(C(F)(F)F)c2)c1 2.41% [at 0.782 µM]
O=C(CN(C(=O)CSc1nnc(COc2ccccc2)o1)c1ccc(F)cc1)NC1CCCC1 2.82%
Cc1ccccc1OCCC(=O)Nc1cccc(S(=O)(=O)Nc2ccccc2Cl)c1 2.67% [at 0.196 µM]
O=S(=O)(NCCSCc1ccc(Cl)cc1Cl)c1ccc2c(c1)OCCO2 2.05% [at 12.5 µM]
CCCCCOP(=O)(OCCCCC)C1(NS(=O)(=O)c2ccccc2)C=CC(=O)c2ccccc21 (stereo unspecified) 2.83%
COc1ccccc1OCC(=O)Nc1ccc(CSc2ccccc2)cc1C 1.56% [at 25 µM]
Cc1ccc(-n2c(SCC(=O)Nc3cccc(S(=O)(=O)NC4=NCCCCC4)c3)nc3ccccc3c2=O)cc1C 11%
CC(C)=CCC/C(C)=C/Cc1c(O)ccc(C(=O)/C=C/c2ccc(O)cc2)c1O 5.39%
CCOc1ccc2nc(SCC(=O)c3ccccc3)sc2c1 3% [at 0.196 µM]
COc1ccc(/C=C2\SC(=S)N(CC(=O)OCC(=O)Nc3ccc([N+](=O)[O-])cc3OC)C2=O)cc1 8.9%
C=CCc1cccc(/C=N/NC(=O)C(C)Nc2ccc(C)cc2)c1O (stereo unspecified) 2.46% [at 0.782 µM]
CCOc1cccc(-c2csc(C3COc4ccccc4O3)n2)c1 (stereo unspecified) 5.04% [at 50 µM]
COc1ccc2c(C)cc(SCC(=O)c3ccc4c(c3)OCO4)nc2c1 4.01%
FC(F)(F)c1nc(N2CCN(c3ccccc3)CC2)nc2c1CCCCC2 3.63%
CCOC(=O)c1c(C)[nH]c(C)c1C(=O)COC(=O)/C=C/c1ccc(Cl)cc1 2.07% [at 0.391 µM]
CCSC1=N/C(=C\c2ccc(-c3ccccc3[N+](=O)[O-])o2)C(=O)S1 5.47% [at 25 µM]
CC1CCCN(C(=O)C(C)Sc2nc(-c3ccccc3)cc(C(F)(F)F)n2)C1 (stereo unspecified) 3.6% [at 25 µM]
CCc1ccc(OCC(=O)N2c3ccccc3CCc3ccccc32)cc1 2.64% [at 3.125 µM]
Fc1ccc(CSc2nnc(Cc3sc(-c4ccccc4)nc3-c3ccccc3)o2)cc1 5.66%
O=C(Nc1ccccc1)C1=C[C@H](C2CCCCC2)C[C@H](OCc2ccc(CO)cc2)O1 4.12%
CCCNS(=O)(=O)c1ccc(CCC(=O)Nc2cc(Cl)ccc2Oc2ccccc2)cc1 1.73%
Cc1cccc(NC(=O)/C(C#N)=C/c2ccc(Sc3ccccc3)o2)c1C 10.5%
CC(C)Oc1ccccc1OCCCCn1cnc2ccccc2c1=O 2.35% [at 6.25 µM]
Cc1ccc(-c2csc(N(CC3CCCO3)C(=O)c3ccco3)n2)cc1 (stereo unspecified) 1.93% [at 12.5 µM]
OCCNc1nc(SCc2ccccc2)nc2sc3c(c12)CCC3 1.56% [at 3.125 µM]
Cc1cc(NC(=O)CSc2nc3ccsc3c(=O)n2Cc2ccccn2)n[nH]1 2.41% [at 12.5 µM]
COC(=O)c1cc2c(ccn2-c2ccc(F)cc2)n1Cc1ccc(OC)cc1 5.52% [at 50 µM]
CCC1(C)CC(CCNS(=O)(=O)c2ccc(C)cc2)(c2ccc(C)cc2)CCO1 (stereo unspecified) 3.04%
Cn1c(N=Nc2ccc(N3CCOCC3)cc2)[n+](C)c2ccccc21 25%
Cc1ccc(SCCNC(=S)Nc2ccc(C)c(C)c2)cc1 4.41% [at 12.5 µM]
Brc1ccc(CSc2nnc(Cc3c[nH]c4ccccc34)o2)cc1 3.66%
CCOCCOC(=O)C(C)Oc1ccc(Oc2nc(Cl)ccc2Cl)cc1 (stereo unspecified) 2.21% [at 25 µM]
CCOc1nc(-c2ccccc2)ccc1-c1noc(COc2ccccc2)n1 3.61% [at 50 µM]
Cc1ccccc1OCC(=O)OCC(=O)c1ccc(OCc2ccccc2)cc1 4.85% [at 50 µM]
COc1ccccc1C(NC(=O)C1CCCCC1)c1c(O)ccc2ccccc12 (stereo unspecified) 5.27%
CCCCC1(Cc2cccc([N+](=O)[O-])c2)C(=O)N(c2ccccc2)N(c2ccccc2)C1=O 4.01% [at 50 µM]
O=C(COC(=O)CCCNC(=O)c1ccc(Cl)cc1)Nc1cc(Cl)c(Cl)cc1Cl 3.97% [at 50 µM]
COc1ccc(C(=O)/C=C/Nc2ccc(S(=O)(=O)Nc3ncccn3)cc2)cc1 7.67%
CCCCOc1ccc(S(=O)(=O)Nc2cc(OC)ccc2OC)cc1 3.71% [at 25 µM]
COc1cc2c(=O)n(Cc3ccco3)c(=O)n(CC(=O)c3ccc(Br)cc3)c2cc1OC 3.72% [at 0.196 µM]
Cc1ccc(SCC(=O)Nc2ccc(F)cc2[N+](=O)[O-])cc1C 2.24%
COc1cc(/C=N/Nc2ccc(Cl)cc2)ccc1OC(=O)c1cccs1 2.6% [at 0.391 µM]
COc1ccc(-c2nc(-c3ccc(O)cc3O)cs2)cc1OC 5.02% [at 3.125 µM]
CCOC(=O)c1cc(C#N)c(Oc2cccc(C(F)(F)F)c2)nc1-c1ccccc1 2.36%
CC(=O)Nc1ccc(-c2cc(-c3ccc(NC(C)=O)cc3)nc(-c3ccc(NC(C)=O)cc3)n2)cc1 13.5%
